CCT modulator: modulators of cytosolic chaperonin (CCT/TRiC) activity; purified chaperonin ATPase assay, HTRF ADP detection, 30 min; activity change, % (no concentration beside the values), hits read low; 0.3% of 360,000 active; AID 651819; in the data active means activity change below about -30%; further: on the % scale 0 is the no-effect control and ±100 the full control effect
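TRiC (40 or 20 nM final, by batch activity) in 30 mM Tris pH 7.4, 100 mM KCl, 5 mM MgCl2, 1 mM DTT was treated with compound at 76 uM single dose, then 10 uM ATP, 30 min at 37 °C. ADP was read by HTRF Transcreener.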
PINK1 modulator: modulators of PINK1 expression. 0.2% of 410,000 active. PINK1 immunofluorescence, high-content cytometry, 24 h. Potency, µM (doses to about 76.6 µM), without a hit: at the highest dose activation (PINK1 increase), most hits filed as activators. AID 624263; active means well fitted activation curve with a large enough effect; inconclusive means small, poorly fitted or top-dose-only effect; cell line not stated here; further: potency means the concentration at half of the fitted maximal effect; % of control where 0% means no effect; nearly all actives have a fitted effect of over 65% in size
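Decision-based qHTS: stable cells, 24 h exposure to five compound concentrations, CCCP as control. Fixed cells stained for PINK1 plus nuclear, mitochondrial and cell markers, cytometer read.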
PI4K2A inh: blocks human PI4K2A kinase activity. Q9BTU6. purified PI4K2A, ADP-Glo luminescence, 1 h; hits give low values. activity change, negative = inhibition, % at 76.9 µM. 0.13% of 420,000 active. AID 1346378; in the data active means activity change below about -50%; inconclusive means mostly about -30% to -49%;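 further: -100% = wells without enzyme as full effect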
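Compounds are screened against recombinant PI4K2A using PI as substrate and ATP, the latter dispensed at 300 microM. Reactions run one hour at ambient temperature before ADP-Glo detection; full inhibition defined by wells lacking enzyme.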
PGK inhibitor: blocks T. brucei phosphoglycerate kinase | P07378 | PGK/GAPDH coupled, Kinase-Glo luminescence, 60 min | Potency, µM (series often up to 57.5 µM), inactives show top-dose activity change, negative = inhibition, most hits filed as inhibitors | 0.043% of 380,000 active | AID 602233; further: potency means the concentration at half of the fitted maximal effect; on the % scale 0 is the no-effect control and ±100 the full control effect; nearly all actives have a fitted effect of over 60% in size
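Recombinant glycosomal PGK reaction used 1,3-bisphosphoglycerate generated in-well by GAPDH (100nM final) in 100mM TEA pH 7.6, 5mM MgCl2, 0.01% Tween-20. After 60 minutes at room temperature, ATP was read by Kinase-Glo Plus luminescence end-point.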
GLS inh: inhibitors of human glutaminase (GLS); Potency, µM (highest dose often 45.5 µM), for inactives: top-dose activity change, negative = inhibition, hits mostly inhibitors; 0.21% of 410,000 active; AID 624170; GLS enzymatic activity, qHTS titration; O94925; further: potency means the concentration at half of the fitted maximal effect; on the % scale 0 is the no-effect control and ±100 the full control effect
Target sequence (O94925 whole entry, looked up): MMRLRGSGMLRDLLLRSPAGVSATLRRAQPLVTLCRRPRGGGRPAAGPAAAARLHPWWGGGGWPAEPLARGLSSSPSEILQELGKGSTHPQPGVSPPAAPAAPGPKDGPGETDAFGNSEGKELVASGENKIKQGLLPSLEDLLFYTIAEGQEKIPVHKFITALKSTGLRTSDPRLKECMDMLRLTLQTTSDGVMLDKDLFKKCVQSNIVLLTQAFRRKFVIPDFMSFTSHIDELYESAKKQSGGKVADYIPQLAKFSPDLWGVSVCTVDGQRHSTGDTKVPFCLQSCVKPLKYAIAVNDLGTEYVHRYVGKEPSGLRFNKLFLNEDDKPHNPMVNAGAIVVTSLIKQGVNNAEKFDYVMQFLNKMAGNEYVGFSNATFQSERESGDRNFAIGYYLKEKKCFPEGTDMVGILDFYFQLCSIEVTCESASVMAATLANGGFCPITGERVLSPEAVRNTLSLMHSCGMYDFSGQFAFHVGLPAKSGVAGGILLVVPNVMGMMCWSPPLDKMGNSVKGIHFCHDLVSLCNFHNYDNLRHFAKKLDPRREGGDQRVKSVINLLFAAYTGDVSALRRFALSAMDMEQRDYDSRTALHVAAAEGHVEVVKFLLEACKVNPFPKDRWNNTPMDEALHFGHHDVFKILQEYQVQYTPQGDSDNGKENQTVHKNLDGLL
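Read-out is an Amplex red fluorescence increase coupled through glutamate oxidase and HRP, measured before and after 30 min room-temperature incubation. hKGA is in 45 mM KH2PO4 (pH 8.2) with 0.02% Tween-20; glutamine added as 1mM solution.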
The depositor's hits bear a star; i = inactive; ? = inconclusive; nt = no result given; ! = not confirmed by another sample; [ ] = dose if it differs, or a comment. An excerpt weighted towards active compounds, which were near 0.78% of everything screened. Unless noted, the call rests on the fitted dose curve; in most records, active means well fitted curve in the direction sought with a large enough effect; inconclusive means small, poorly fitted or top-dose-only effect, or another doubt; inactive means no such curve, though single readings can be large; an effect the other way counts as inactive or inconclusive.

SMILES	CCT modulator	PINK1 modulator	PI4K2A inh	PGK inhibitor	GLS inh
COc1cc(/C=C(\CCC(=O)O)c2nc3ccccc3s2)ccc1OCC(=O)Nc1c(Cl)cccc1Cl	-2	0%	1	?	10µM*
CC(C)(S)C(=O)N[C@H](CS)C(=O)O	nt	nt	nt	nt	-10%
O=S(=O)(NCC1CCCO1)c1cc(Cl)ccc1Cl (centres undefined)	1	nt	1	-7%	1%
C/C(=N\Nc1ccc(Cl)c(C(=O)O)c1)c1ccc2c(c1)OCO2	-55*	0%	2	-5%	-13%
COc1cc(=O)n2c(c1C(=O)NC(C)c1ccco1)CCN(C(=O)c1ccccc1SC)CC2 (centres undefined)	nt	-1%	nt	nt	nt
Cc1oc(-c2ccccc2NS(C)(=O)=O)nc1CN(C)Cc1ccc(Cl)cc1	nt	-1%	nt	nt	nt
COc1cccc(-c2nc3cc(SC)ccc3cc2CN(C(=O)c2csc(C)n2)C2CC2)c1	nt	1%	nt	nt	nt
COc1ccc([N+](=O)[O-])cc1NC(=S)NC(C)=O	-1	0%	-2	-3%	3%
Cc1cc2nc3c(=O)n(C4CCCCC4)c(=O)[nH]c3nc2cc1N	0	14µM*	-5	-2%	-1%
Cc1cnc(-n2ncc(C(=O)NC(C)(C)CO)c2-c2cccs2)nc1-c1ccc(F)cc1	nt	-1%	nt	nt	nt
COc1cccc(NC(=O)C2CCC(CNS(=O)(=O)c3csc(C(N)=O)c3)CC2)c1 (centres undefined)	nt	1%	-66*	i	7%
COc1ccc(OC)c(-c2cc(C(=O)Nc3c(C)nn(Cc4ccc(Cl)cc4)c3C)no2)c1	0	20%[38.3 µM]	1	-4%	-1%
Clc1ccc(C2=C3CCCCn4c(-c5ccccc5)c[n+](c43)C2)cc1	-1	16µM*	-5	-2%	-2%
CCC1(C)NC(C(=O)O)Cc2c1[nH]c1ccccc21 (centres undefined)	-40*	-1%	-4	0%	-3%
O=C1c2ccccc2C(=O)N1/N=C/c1ccc(O)c(O)c1	0	1%	5	-1%	2.5µM*
COc1cc(Nc2nc3ccccc3nc2NS(=O)(=O)c2ccc([N+](=O)[O-])cc2)cc(OC)c1OC	-7	0%	3	-7%	21%
COc1ccc(C(=O)C/C(=C\C(=O)c2ccc(C)cc2)c2ccccc2)cc1	2	25µM*	22	-8%	-10%
CC1(C)Cc2nc3sc4c(=O)n(CC(=O)NCc5ccco5)cnc4c3cc2CO1	0	11µM*	3	-6%	2%
COC(=O)c1ccccc1Nc1ccccc1	-32*	6%	6	-3%	0%
COc1ccccc1CC(=O)N1CCN(c2cccc(C(F)(F)F)c2)CC1	-34*	2%[38.3 µM]	4	nt	8%
CCN(CC)CC(=O)Nc1c(C)cccc1C(=O)OC	nt	nt	2	nt	nt
Cc1ccc(S(=O)(=O)Nc2nc(CN3CCOCC3)nc3sc(C(=O)O)c(C)c23)cc1	0	0%	-4	-12%	18µM*
CSc1ccccc1NC(=O)COc1ccc(Cl)cc1Cl	-2	5%	-10	-2%	8%
O=C(Cn1c(=S)[nH]c2ccccc21)c1ccccc1	-34*	1%	-9	-6%	11%
COc1ccc2nc(/N=C(\N)NC(=O)C(C)(C)C)nc(C)c2c1	-1	2%	3	-5%	7%
SMILES	CCT modulator	PINK1 modulator	PI4K2A inh	PGK inhibitor	GLS inh
Cc1nonc1C(=O)N/N=C/c1ccc(O)cc1O	1	1%	-79*	?	?
Cc1ccc(C(=O)NCCc2nnc3n2CCN(Cc2ccc4ccccc4c2)CC3)c(C)c1	nt	0%	nt	nt	nt
CN(c1ccccc1)S(=O)(=O)c1cccc(C(=O)NCCc2ccc(O)c(O)c2)c1	1	1%	-1	-2%	3.5µM*
Cc1ccc(Cl)cc1N1CCN(C(=O)c2cc3ccc4cccnc4c3[nH]2)CC1	nt	-17%	-76*	-3%	-6%
CCc1ccc(NCc2cc3cc4c(cc3n(CC(=O)Nc3ccc(OC)cc3)c2=O)OCO4)cc1	nt	1%	0	3%	-8%
O=S(=O)(/C=C/c1ccccc1)N1CCC(n2c(C3CCCO3)nc3cccnc32)CC1 (centres undefined)	nt	0%	nt	nt	nt
COc1ccc(OC)c(CN2CCOc3ccc(CN4CCC(O)(c5cccnc5)CC4)cc3C2)c1	nt	-1%	nt	nt	nt
CCCCCCSc1ccc([C@@H]2[C@@H]3C(=O)N(CC)C(=O)[C@@H]3[C@]3(C(=O)OC)CCCCN23)cc1	0	25%	-52*	-8%	-2%
Cc1cccc(C(=O)N[C@H]2CC[C@@H](n3cc(C(=O)N4CCCC4)nn3)CC2)c1	nt	0%	nt	nt	nt
O=C(NNc1cccc(Cl)n1)c1c(F)cccc1F	1	1%	-10	2%	7.9µM*
Cc1ccc(Cl)c(NC(=O)COC(=O)c2nn(C)c(=O)c3ccccc23)c1Cl	-43*	0%	3	-1%	-5%
Cc1cnc(C)c(-c2ccc(F)c3c2OC(CNC(=O)/C=C/c2cccs2)C3)n1 (centres undefined)	nt	3%	nt	nt	nt
Nc1c(C(=O)NC2CC2)sc2nc3c(c(-c4ccco4)c12)CC/C3=C/c1ccco1	1	4%	-74*	?	1.8µM*
O=C(Nc1ccccc1N1CCOCC1)c1ccccc1NS(=O)(=O)c1ccc(F)cc1	-1	2%	2	-2%	6%
Cc1cc(-c2csc(NC(=O)c3ccc(=O)[nH]c3)n2)c(C)n1Cc1ccco1	2	3%	-62*	i	-11%
C#Cc1ccc(-c2ccccc2F)cc1	nt	nt	0	nt	nt
CCOc1ccccc1-c1cc(-c2n[nH]c(=S)n2CC)c2ccccc2n1	-3	0%	4	-5%	-8%
C=C(C)C(=O)Nc1cccc(C2=NOC3(C2)C[C@H](C(N)=O)N(C(=O)c2ccccc2C(=O)c2ccccc2)C3)c1 (some centres undefined)	-2	-1%	-10	?	14µM*
Cc1[nH]c2c(F)cccc2c1CC(=O)NCCN1Cc2ccccc2OC(C)C1 (centres undefined)	nt	0%	nt	nt	nt
Cc1ccc(C)c(N(C)C(=O)c2ccc3c(=O)n4c(nc3c2)CCCCC4)c1	-72*	0%	-1	-4%	1%
Oc1ccc(/C=N/Nc2ccnc3cc(Cl)ccc23)c(O)c1O	0	1%	-14	-2%	13µM*
CC(C)N1CCN(C(=O)c2cnn(-c3nccc(-c4ccc5c(c4)OCO5)n3)c2-c2ccco2)CC1	nt	-1%	nt	nt	nt
CCOC(=O)c1c(NC(=O)c2ccn(CC)n2)sc2c1CCCC2	0	10µM*	12	i	-2%
COc1cccc(CN(C)C(=O)c2cnn(-c3ncc4c(n3)-c3ccccc3CCC4)c2C)c1	nt	0%	nt	nt	nt
O=C(Cn1ccc2ccccc2c1=O)NCCC(=O)NC1CCN(Cc2ccccc2)CC1	-31*	-2%	-7	-12%	1%
Cc1oc2c(c(C)cc3oc(=O)c(CC(=O)N[C@@H](C)C(=O)O)c(C)c32)c1C	-33*	-2%	-2	0%	3%

Screens deposited in PubChem by National Center for Advancing Translational Sciences (NCATS).
